Entries with a potency or affinity are not part of this list. Values without a mark were called inactive. No rule for the calls is given here.

The assay in a line: HEK293 cell cytotoxicity, dose response, cytotoxicity control, plate reader, cherry-picked samples (AID 743446). The note with it: hits give low values; at 26 µM unless noted.
For the molecule `O=C(O)c1cccc(COc2ccc(CO)cc2Cl)c1`, the max activity is 13.3% [at 6 µM].

For `CC(C)(C)n1ncc2c(=O)n(CC(=O)OCc3ccccc3)cnc21`, the max activity is -10.3% [at 0.38 µM].

As for `COc1ccc2sc(NC(=O)c3ccco3)nc2c1`, the max activity is 18.6% [at 0.05 µM].

As for `CC(=O)N1CCc2cc(S(=O)(=O)C(C)CC(=O)NCc3ccco3)ccc21` (stereo not drawn), the max activity is -15.3% [at 6 µM].

Regarding `COc1ccc(/C=C/C(=O)Nc2ccccc2C(=O)O)cc1OC`, the max activity was 13.2% [at 1.6 µM].

Turning to `Cc1ccc2nc(CSc3nc(C)ccc3C#N)[nH]c2c1`, the max activity is -29.6% [at 1.6 µM].

Take `COc1cccc(NC(=O)Nc2cccc(C(=O)O)c2)c1`: the max activity is -21.7% [at 3 µM].

On to `COc1cccc(C(=O)Nc2ccc3c(c2)OC[C@@H](C)N(CC2CC2)C[C@H](C)[C@H](OC)CN(C)C3=O)c1`, for which the max activity is 13% [at 0.05 µM].

With `Cc1ccc(Nc2nc(N)c3ccccc3n2)cc1C`, the max activity is -37.4%.

As for `O=C(CC1CS(=O)(=O)CC1CC(=O)Nc1ccc2c(c1)OCCO2)Nc1ccc2c(c1)OCCO2` (stereo not drawn), the max activity is 38.3% [at 0.8 µM].

`Cc1csc(NC(=O)c2cnc3ccccc3n2)n1`: the max activity is 87.3%.

For `Cc1ccc(-n2[nH]c(=O)c(-c3ccccn3)c2C)cc1`, the max activity was 41.3% [at 12 µM].

Regarding `Cc1ccc(S(=O)(=O)N(C)C[C@H]2Oc3c(cccc3N(C)C)C(=O)N([C@@H](C)CO)C[C@@H]2C)cc1`, the max activity was 10.6% [at 6 µM].
